Compounds with a hit are over-represented: about 18% of the library has one in this group of screens.
TDP1 cell CPT = DT40-hTDP1 cell growth loss with CPT; chicken DT40 Tdp1-/-;hTDP1 cells + 20 nM CPT, ATP luminescence, 48 h; Potency, µM (titrated, usually from 46.2 µM), without a hit: top-dose activity change, negative = growth inhibition, actives largely listed as inhibitors; 420,000 tested, 12% active; AID 686979; also: potency is read from the fitted curve at half-maximal effect; nearly all actives have a fitted effect of over 55% in size
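Chicken DT40 Tdp1-/- cells stably complemented with human TDP1 were seeded at 400 cells/well in medium containing 20 nM camptothecin, exposed to pin-transferred compounds, and grown at 37 °C for at least 48 hr. Viability was read as ATP luminescence.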
DT40 TDP1 no CPT = qHTS for Inhibitors of human tyrosyl-DNA phosphodiesterase 1 (TDP1): qHTS in cells in absence of CPT. Potency, µM (series often up to 46.2 µM), for the others: at the top dose activity change, negative = growth inhibition, most hits filed as inhibitors. 420,000 tested, 15% active. DT40 Tdp1-/- hTDP1 cells, no CPT, ATP luminescence, 48 h. AID 686978, 2013; also: potency is read from the fitted curve at half-maximal effect; nearly all actives have a fitted effect of over 55% in size
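No-CPT arm: Tdp1-/-;hTDP1 DT40 cells (400/well) plus compounds, incubated ≥48 hr at 37 °C. Readout CellTiter-Glo luminescence.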
IL-1B inflam inh = inflammasome signaling inhibition, IL-1 beta readout; THP-1 LPS/ATP IL-1B secretion, AlphaLISA, 16 h; stronger effect = lower value; activity change, % at 57.5 µM; 360,000 tested, 4.7% active; AID 743279; in the data active = activity change below about -50%; inconclusive = mostly about -30% to -49%
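Secreted IL-1B measured by AlphaLISA bead assay after 16 h compound exposure of THP-1 cells; compounds (final up to 57.5 uM) added 1 h before LPS (250 ng/mL) and ATP (1.25 mM) stimulation; lower signal means less secretion.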
RORgamma inh = inhibitors of mouse ROR gamma transcriptional activity | P51450 | 310,000 tested, 5.4% active | Drosophila S2 Gal4-RORgamma UAS-luciferase reporter, 20 h | Potency, µM (top dose mostly 53.6 µM), for the others: at the highest dose activity change, negative = inhibition, hits mostly inhibitors; also: potency is read from the fitted curve at half-maximal effect; nearly all actives have a fitted effect of over 60% in size
Target sequence (P51450 whole entry, looked up, the tested form may be a part): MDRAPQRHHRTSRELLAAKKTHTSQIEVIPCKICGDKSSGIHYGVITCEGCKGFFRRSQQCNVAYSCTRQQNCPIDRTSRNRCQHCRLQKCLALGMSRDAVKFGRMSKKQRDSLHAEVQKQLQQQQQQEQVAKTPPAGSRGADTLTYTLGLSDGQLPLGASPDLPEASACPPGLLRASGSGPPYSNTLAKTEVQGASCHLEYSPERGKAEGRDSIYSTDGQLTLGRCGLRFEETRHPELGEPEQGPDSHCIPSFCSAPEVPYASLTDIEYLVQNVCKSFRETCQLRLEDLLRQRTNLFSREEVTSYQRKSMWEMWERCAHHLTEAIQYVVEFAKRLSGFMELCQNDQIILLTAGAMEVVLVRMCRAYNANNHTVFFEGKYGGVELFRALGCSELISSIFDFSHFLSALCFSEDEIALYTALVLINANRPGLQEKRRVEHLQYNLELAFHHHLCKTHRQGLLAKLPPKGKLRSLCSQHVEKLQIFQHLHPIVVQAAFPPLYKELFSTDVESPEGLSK
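ROR gamma transcriptional activity was tracked as Gal4-UAS luciferase output in stably transfected Drosophila Schneider cells, with compound added 1 hr before 700 uM copper sulfate induction and a 20 hr ambient-temperature incubation.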
VP16 counter = counter-screen for ROR gamma inhibitors: Gal4-VP16 reporter. Drosophila S2 Gal4-VP16 UAS-luciferase, luminescence, 20 h. Potency, µM (highest dose often 53.6 µM), without a hit: top-dose activity, negative = inhibition, most hits filed as inhibitors. AID 2546. 310,000 tested, 3.5% active;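 also: Gal4-VP16 expression switched on by copper sulfate through the metallothionein promoter; potency is read from the fitted curve at half-maximal effect; nearly all actives have a fitted effect of over 50% in size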
LDHA inh = blocks human lactate dehydrogenase A. P00338. purified LDHA, NADH/diaphorase-resazurin fluorescence; stronger effect = lower value. activity change, % (values are at about 110 or 230 µM). 480,000 tested, 0.15% active; in the data active = activity change below about -30%; inconclusive = mostly about -25% to -30%;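 also: plate controls were DMSO wells for no effect and wells without enzyme for full effect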
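Resorufin fluorescence (ex540/em590), read at 0 and 20 min after diaphorase/resazurin addition, reports the NADH left after a 5 min room-temperature reaction of 2 nM human LDH5 with 0.06 mM NADH and 0.2 mM pyruvate.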
* marks the source's active call; other numbers are inactive results; ? = inconclusive; / = no result given; ! = not active in a repeat; [ ] = another dose, or the depositor's remark. Unless noted, calls follow the shape of the dose curve; as a rule, active = well fitted curve in the direction sought with a large enough effect; inconclusive = small, poorly fitted or top-dose-only effect, or another doubt; inactive = no such curve, though single readings can be large; an effect the other way counts as inactive or inconclusive. Unless noted, % is scaled to controls: 0 for no effect and ±100 for the full control effect.

SMILES | TDP1 cell CPT | DT40 TDP1 no CPT | IL-1B inflam inh | RORgamma inh | VP16 counter | LDHA inh
Cc1oc(-c2ccc(Cl)cc2)nc1CN1C(=O)CN=C(c2ccccc2)c2ccccc21 | ? | 15µM* | / | / | / | -2
Cc1cc(NC(=O)c2cccn(Cc3cccc([N+](=O)[O-])c3)c2=O)no1 | -14% | -12% | / | / | / | -2
COC(=O)C1(C(=O)OC)C[C@H](c2ccc(OC)cc2)N(Cc2ccccc2OC)[C@@H]1c1cccs1 | 16µM* | 21µM* | ? | / | / | 0
Cc1ccccc1-n1nc(C)c2c1NC(=O)CSC2c1ccccc1C(F)(F)F (stereo unspecified) | 26µM* | ? | / | / | / | -4
COc1ccc(CCn2c(O)c(C=Nc3ccccc3F)c(=O)[nH]c2=O)cc1OC | 5% | -21% | 37 | 14% | 4% | 0
C[C@@H]1Cc2c(Cl)cc(C(=O)N[C@@H](Cc3ccccc3)C(=O)O)c(O)c2C(=O)O1 | / | / | / | ? | 22µM* | /
CNCC(O)c1ccc(OC(=O)C(C)(C)C)c(OC(=O)C(C)(C)C)c1 (stereo unspecified) | 9µM*! | ? | ? | / | / | -1
CCCCCSc1cc(OC)c(CCNC)cc1OC | 16µM* | 16µM* | 0 | -35% | -7% | 0
CN1CCC(=O)C2CCCCC21 (stereo unspecified) | / | / | / | / | / | -8
CC(=O)C(Sc1ncnc2c1nnn2-c1ccc(F)cc1)C(=O)N(C)C (stereo unspecified) | 21µM* | 21µM* | -30 | 11% | -2% | 6
Cc1c(C(=O)N2CCC3(CC2)OCCO3)oc2ccccc12 | 0% | -1% | 0 | -8% | -3% | -2
CC1CC[C@@]2(NC1)OC1CC3C4CC[C@@H]5CC(O)CC[C@@]5(C)C4CC[C@]3(C)C1C2C (stereo partly specified) | / | / | / | -35% | 4% | /
O=C(NC1CCCCCC1)c1ccc[nH]c1=S | -6% | -34% | -6 | 0.45µM* | 0.79µM* | -3
N#Cc1c(N)nc2c(c1-c1ccc(OCc3ccccc3F)cc1)c(=O)nc1sccn12 | / | / | / | / | / | -1
Cc1cccc(-n2nc(C)c(C(=O)N3CCN(c4ccccc4)CC3)c2-n2cccc2)c1 | 16µM* | 21µM* | / | / | / | -1
CC(C)(COCC1CO1)COCC1CO1 (stereo unspecified) | / | / | / | -1% | -21% | /
CS(=O)(=O)OCC(O)C(O)COS(C)(=O)=O (stereo unspecified) | 13µM* | 11µM* | / | 9% | 0% | /
O=C(CC[N+](=O)[O-])OCC1OC(O)C(OC(=O)CC[N+](=O)[O-])[C@@H](OC(=O)CC[N+](=O)[O-])C1OC(=O)CC[N+](=O)[O-] (stereo partly specified) | ? | 5.8µM* | / | 4% | -16% | /
N#Cc1ccc(NC(=O)CN2CCN(C(=O)c3cccs3)CC2)cc1Cl | ? | 16µM* | -4 | / | / | -5
CCn1c(O)c(N=Nc2cccc(S(=O)(=O)N3CCOCC3)c2)c(=O)n(CC)c1=S | -10% | -14% | ? | 20% | 0% | -9
CCOC(=O)C1=C(N)OC(C)=C(C(C)=O)C12C(=O)Nc1ccccc12 (stereo unspecified) | / | / | / | / | / | -22
CSc1nc(N)c2c(n1)OC(N)=C(C#N)C2c1cc(Br)ccc1F (stereo unspecified) | / | / | / | / | / | -6
CC(C)(C)NC(=S)/N=C(\N)N[N+](=O)[O-] | -7% | 19% | 43 | 10µM* | ? | 2
CC[C@H]1CN(C)C[C@@]2(C(=O)OC)Cc3c([nH]c4ccccc34)C(=O)C[C@@H]12 | 13% | 13% | 5 | / | / | 1
COc1c(C)cc(Br)cc1C(=O)Nc1ccc(-c2nc3ncccc3o2)cc1 | 6.5µM* | 4.6µM* | / | / | / | -2
SMILES | TDP1 cell CPT | DT40 TDP1 no CPT | IL-1B inflam inh | RORgamma inh | VP16 counter | LDHA inh
CSc1ccc(/C=C/c2nc3ccccc3c(=O)n2-c2cccc(Cl)c2C)cc1 | ? | ? | / | / | / | -3
O=C(NC1CCSC1=O)c1ccco1 (stereo unspecified) | / | / | / | / | / | 1
C[C@H]1CN([C@@H](C)CO)C(=O)c2cccc(NC(=O)c3ccc(-c4nccs4)cc3)c2O[C@@H]1CN(C)C(=O)Nc1cccc2ccccc12 | 26µM* | 15µM* | 0 | / | / | 10
CNC(C)C(O)c1ccc(O)cc1 (stereo unspecified) | 2% | 3% | / | -7% | -5% | /
CP(=O)(Nc1ccc(Cl)cc1)c1nc2c(s1)CCCC2 (stereo unspecified) | ? | ? | 36 | 32% | -4% | -5
Cc1c(C(=O)N2CCC(Cc3ccccc3)CC2)sc2ncnc(N3CCC(C)CC3)c12 | 21µM* | ? | -2 | 17% | -3% | -5
Cc1ccc(C(=O)Nc2ccc(Cl)cc2C(=O)c2ccccc2)cc1 | -11% | -4% | -1 | / | / | 0
COC(=O)C1=C(c2ccc(F)cc2OCc2ccccc2)C[C@@H]2CC[C@H]1N2C(=O)NC1CC1 | 16µM* | ? | -3 | / | / | 4
Cc1ccc(CN2C3CCCC2CC(NC(=O)c2ccc(F)cc2)C3)cc1 (stereo unspecified) | -9% | ? | -16 | -30% | 1% | -4
COc1cc2c(c(OC)c1OC)-c1ccc(O)c(=O)cc1[C@H](N)CC2 | / | / | / | 3%[16.9 µM] | -9%[17 µM] | /
CCN(CC)S(=O)(=O)c1ccc2c(c1)c(=O)c(C(=O)NCc1ccccc1OC)cn2C | 23µM* | 18µM* | / | / | / | 2
O=c1c2ccccc2nc(/C=C/c2ccc(O)cc2)n1-c1cccc(O)c1 | ? | ? | 24 | -22% | 3% | -6
CCOC(=O)c1cc(CC)sc1/N=C/c1c(O)[nH]c(=S)[nH]c1=O | -13% | -29% | -12 | 18µM* | ? | -1
COc1ccc(C(C)=O)cc1CC1(C)C(=O)Nc2ccc(-c3ccccc3OC)cc21 (stereo unspecified) | ? | ? | -2 | / | / | -1
COC(/C(C)=C/C=C/C(C)=C/c1coc(C)n1)C(C)C1CC(O)C2(C)OC2C=CC(C)C2CC(CC(=O)O2)CC2OC2C(=O)O1 (stereo unspecified) | 0.12µM* | 0.018µM* | 29 | / | / | -3
